Screening data as filed in PubChem BioAssay.
MLLE-PAM2 inh: inhibitors of PABP1 MLLE–PAM2 peptide binding, primary screen, biochemical, fluorescence polarization, FITC-PAM2, GST-MLLE. 360,000 compounds, 0.36% hits. Polyadenylate-binding protein 1 (Homo sapiens), P11940. inhibition, % at 20 µM; in the data active = inhibition above about 35%, passing the limit was not always enough;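 note: plate controls were DMSO wells with GST-MLLE for no effect and wells lacking GST-MLLE protein for full effect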
eIF4E 4G PPI: eIF4E–eIF4G protein interaction inhibitors, primary screen, biochemical, uHTS, TR-FRET, eIF4GI fragment; Eukaryotic translation initiation factor 4E (Mus musculus) + Eukaryotic translation …; TR-FRET eIF4E-eIF4GI(517-606) binding, 2 h; inhibition, % at 21.7 µM; 220,000 compounds, 0.37% hits; AID 782, 2007;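 active = inhibition above about 30%, limit read from the data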;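 note: 0% = full FRET control wells and 100% = background wells lacking eIF4GI fragment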
eIF4H FP inh: human eIF4H binding inhibitors, primary screen, translation initiation inhibitor project, biochemical, uHTS, fluorescence polarization; eIF4H fluorescence polarization binding assay; inhibition, % at 35 µM; 290,000 compounds, 0.94% hits;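 note: calls also rest on retests at 20 µM and on dose response follow-up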
PERK inh: block of dimerizer-induced PERK translation repression, primary screen, PERK inhibitor project, CHO PERK-DD cells, SEAP luminescence, HTS; Eukaryotic translation initiation factor 2-alpha kinase 3 (Homo sapiens), Q9NZJ5; CHO PERK-DD fusion, SEAP luminescence translation reporter; inhibition, % at 5.6 µM; 220,000 compounds, 0.17% hits; AID 1416, 2008;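 active = inhibition above the mean inhibition of all tested compounds plus 3 SD, set separately per screening campaign, cut at about 2.9% in these data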;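 note: PERK kinase domain activated by AP20187 dimerizer at 100 nM; 0% = DMSO with dimerizer and 100% = rapamycin at 8.4 µM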
PABP FP inh: PABP poly(A) RNA binding inhibitors, primary screen, biochemical, fluorescence polarization, uHTS; Polyadenylate-binding protein 1 (Homo sapiens), P11940; inhibition, % at 35 µM; 290,000 compounds, 1% hits; AID 2014, 2009;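 note: calls also rest on retests at 20 µM and on dose response follow-up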
An asterisk follows results filed as active; ? = inconclusive; / = no result given; + = active, no number; ! = a repeat was not active. Most compounds without a hit are left out; they make up all but 1.6% or so of the library. Unless noted, the rule behind the calls is not given here.

SMILES	MLLE-PAM2 inh	eIF4E 4G PPI	eIF4H FP inh	PERK inh	PABP FP inh
CCOc1cc(/C=C2/C(=O)ON=C2C)ccc1OCc1ccccc1	/	1	?	0	8.1*
CCC1C(c2ccccc2)=CCC(C(=O)O)C1C (stereo not drawn)	-8	/	/	/	/
CCOc1ccc(NC(=O)Cn2nnc3c(cnn3-c3ccc(F)cc3)c2=O)cc1	6	-2	2	1	6
Brc1ccccc1OCCN1CCCC1	9	/	/	/	/
CCn1c(=NC(=O)C2COc3ccccc3O2)sc2c(C)ccc(OC)c21 (stereo not drawn)	3	90*	7	2	14
CC1CC(C)CN(CCCNC(=O)CN2C(=O)c3cccnc3Oc3ccc(Cl)cc32)C1 (stereo not drawn)	-5	/	/	/	/
Cc1cccc(S(=O)(=O)C(C#N)c2nc3ccccc3nc2N2CCCC2)c1 (stereo not drawn)	-12	3	122*	-1	122*
COC(=O)c1[nH]c2ccc(C)cc2c1NC(=O)CCN1CCN(C2CCCCC2)CC1	/	-6	2	-2	-5
Cc1ccc2c(c1)-c1c(ssc1=S)C(C)(C)N2C(=O)c1ccco1	48*	-1	1	0	-10
N#Cc1ccsc1NC(=O)c1cccc(-n2cnnn2)c1	-83	/	67	/	38*
N#CC1(Nc2ccc(S(N)(=O)=O)cc2)CCCC1	-7	/	/	/	/
COC(=O)N/N=C/c1ccc(OC(=O)/C=C/c2ccco2)cc1	-3	2	?	2.9*	25*
CCCS(=O)(=O)N1CCN=C1SCc1ccc(F)cc1	-4	/	-3	/	11
COc1cc(NC(=O)c2ccccc2-c2ccccc2)cc(OC)c1OC	/	-10	-2	0	-3
Nc1cc(N)cc(-c2nc3ccccc3o2)c1	2	/	/	/	/
OC[C@@H]1CN(Cc2cccnc2)C[C@H](n2cnc3c(N4CCCC4)ncnc32)O1	-19	/	/	/	/
O=C(N=Nc1c(O)[nH]c2ccc([N+](=O)[O-])cc12)c1cc(-c2ccccc2Cl)nc2ccccc12	-7	34*	30	1	-1
COc1cc(/C=C2\C(=O)N(c3ccccc3)N=C2C)ccc1Oc1ccc([N+](=O)[O-])cc1[N+](=O)[O-]	4	-14	+	0	52*
Cc1cc(-c2n[nH]c(=S)n2/N=C/C=C/c2ccco2)n[nH]1	-22	2	93*	1	65*
O=C1CSc2ccc(S(=O)(=O)NCc3ccccc3Cl)cc2N1	1	/	-5	/	3
Cc1ccc(/C([O-])=C(/C(=S)NCc2ccco2)[n+]2ccccc2)cc1	/	6	76*	2	84*
CC(=O)C1C(c2ccco2)c2c(noc2C)CC1(C)O (stereo not drawn)	4	4	-1	3.0*	-1
CS(=O)(=O)N1CCN(C(=S)NCc2ccc(F)cc2)CC1	-128	-2	12	0	-5
CCC(=O)Oc1ccc2c(c1)O/C(=C\c1ccco1)C2=O	57	-2	?	1	?
NS(=O)(=O)c1ccc(NC(=O)COC(=O)CN2C(=O)C3CC=CCC3C2=O)cc1 (stereo not drawn)	-13	/	/	/	/
SMILES	MLLE-PAM2 inh	eIF4E 4G PPI	eIF4H FP inh	PERK inh	PABP FP inh
Oc1nc(Nc2cccc(Cl)c2)sc1/C=C1\C=Nc2ccccc21	-22	4	4	1	5
N#Cc1c(N)sc(=S)c2c1CCCC2	48*	12	?	0	?
CC(=O)Oc1c(/C=C(\C#N)C(N)=O)[nH]c2ccccc12	-47	5	47	2.9*	-7
O=C(c1ccco1)N1CCN(CCCCN2C(=O)c3ccccc3C2=O)CC1	3	7	12	0	7
Oc1ccc(C(=S)N2CCCC2)cc1	36	/	1	/	-3
CCC1(c2ccccc2)NC(=O)N(CC(=O)Nc2ccc(S(=O)(=O)Nc3ncccn3)cc2)C1=O (stereo not drawn)	-18	/	/	/	/
CC(=O)Nc1ccc2c(O)cc(S(=O)(=O)O)cc2c1	8	/	/	/	/
CC(=C\c1ccco1)/C=C1/SC(=S)N(CC(=O)O)C1=O	3	3	87*	2	66*
CCCCNC(=S)N(C)/N=C/c1c(C)[nH]c2ccccc12	-165	5	50*	0	-4
CC1CCc2c(sc(NC(=O)CCC(=O)O)c2C(=O)NC2CC2)C1 (stereo not drawn)	40*	/	-8	/	9
COc1ccc2c(c1)c(CC(=O)Nc1ccc(C(C)=O)cc1)c(C)n2C(=O)c1ccc(Cl)cc1	-10	-2	53*	-1	+
NC(=O)C1CCN(C(=O)CCC(=O)c2ccc(F)cc2)CC1	-3	/	-7	/	-3
COc1ccc(S(=O)(=O)NCc2ccc3c(c2)cc(C)n3C)cc1	49*	3	64*	1	74*
CCCNC(=O)NC(=O)CN1C(=O)NC(C)(c2ccc3ccccc3c2)C1=O (stereo not drawn)	-17	/	9	/	6
Nc1cc(-c2cccc(Br)c2)nn1Cc1ccccc1	-1	-13	+	0	66
CC(=O)OCC1=C(C(=O)O)N2C(=O)C(NC(=O)c3ccc(F)cc3)C2SC1 (stereo not drawn)	23	1	35	0	-7
CC(=O)Nc1nc(C)c(CCCOc2ccc([N+](=O)[O-])cc2)c(=O)[nH]1	-9	1	-2	0	-5
Cc1ccc2nc(CSc3nnc(Nc4ccccc4F)s3)cc(=O)n2c1	-8	0	70*	0	+
Cc1cc2ccccc2n1CCNC(=O)COc1ccccc1	16	0	108	/	115*
O=C(NC(=S)Nc1ccc2oc(=O)ccc2c1)c1ccco1	43*	-8	-10	0	-4
CCOC(=O)C1CCN(S(=O)(=O)c2cn(C)c(C)n2)CC1	7	/	3	/	-2
COc1ccc(-c2ncncc2-c2ccc(Cl)cc2)c(O)c1	0	83*	9	3	17
CC(/C=C\c1cccnc1)=C/C(=O)O	5	3	73*!	0	8
Cc1ccc(-n2nnnc2SCn2nnc3ccccc3c2=O)cc1	-20	6	1	0	0
O=C(/C=C/[C@H]1O[C@@H](n2cnc3c(NC(=O)c4ccccc4)ncnc32)[C@H](O)[C@@H]1O)NCc1cccc2ccccc12	-3	/	/	/	/
CC1(C(=O)Nc2ccc3c(c2)OCCO3)CCN1C(=O)c1cccc(F)c1 (stereo not drawn)	0	/	/	/	/
COc1ccccc1C(=O)N=Nc1c(O)[nH]c2ccc([N+](=O)[O-])cc12	-2	10	-5	1	-4
